Nrf2 activator – activators of Nrf2 (ARE) signaling. AID 624171. 410,000 compounds, 0.31% hits. Potency, µM (doses to about 46.1 µM), hits mostly activators. AREc32 ARE-luciferase reporter (MCF7-derived line), luminescence, 24 h; also: nearly all actives have a fitted effect of over 65% in size
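Quantitative high-throughput format: AREc32 reporter cells, 1000 per well, received compound by pin transfer and were incubated 24 hr at 37 deg C, 5% CO2, before Steady-Glo luminescence detection.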
GALK inh – inhibitors of human galactokinase; AID 1868; Potency, µM (top dose mostly 57.5 µM), actives largely listed as inhibitors; P51570; 270,000 compounds, 0.007% hits; Purified GALK, Kinase-Glo residual ATP luminescence
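Quantitative HTS: GALK 5 nM, ATP 35 uM, galactose 100 uM, 1 h room temperature, then luciferase-based ATP detection.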
A549 tox-1 – counter-screen for Nrf2 inhibitors: cytotoxicity in A549 cells; A549 ARE-Fluc cells, CellTiter-Fluor viability, 18-24 h; Potency, µM (doses to about 46 µM), hits mostly inhibitors; 390,000 compounds, 0.16% hits; AID 504648
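Cytotoxicity counterscreen: CellTiter-Fluor fluorescence was measured in A549 ARE_Fluc cells after 18-24 h of compound exposure in a concentration series. The subsequent BugLite luminescent read reports ARE-luciferase activity.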
Nrf2 block – Nrf2 pathway inhibition; A549 ARE-Fluc reporter, luciferase luminescence, 18-24 h; Potency, µM (series often up to 46 µM), actives largely listed as inhibitors; 360,000 compounds, 2.1% hits; also: nearly all actives have a fitted effect of over 60% in size
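A549 ARE_Fluc cells (5000/well, 5% FBS OPTI-MEM) pre-incubated 2 h, then treated with compounds 18-24 h at 37C/5% CO2 in concentration-response. CellTiter-Fluor viability read first; BugLite luciferase luminescence after 15 min at room temperature gives Nrf2 activity.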
TrxR1 inh – blocks rat thioredoxin reductase 1 | O89049 | recombinant rTrxR1, NADPH fluorescence consumption, selenite substrate | Potency, µM (highest dose often 114 µM), usual class: inhibitors | 390,000 compounds, 1% hits; also: nearly all actives have a fitted effect of over 65% in size
Target sequence (O89049 whole entry, looked up): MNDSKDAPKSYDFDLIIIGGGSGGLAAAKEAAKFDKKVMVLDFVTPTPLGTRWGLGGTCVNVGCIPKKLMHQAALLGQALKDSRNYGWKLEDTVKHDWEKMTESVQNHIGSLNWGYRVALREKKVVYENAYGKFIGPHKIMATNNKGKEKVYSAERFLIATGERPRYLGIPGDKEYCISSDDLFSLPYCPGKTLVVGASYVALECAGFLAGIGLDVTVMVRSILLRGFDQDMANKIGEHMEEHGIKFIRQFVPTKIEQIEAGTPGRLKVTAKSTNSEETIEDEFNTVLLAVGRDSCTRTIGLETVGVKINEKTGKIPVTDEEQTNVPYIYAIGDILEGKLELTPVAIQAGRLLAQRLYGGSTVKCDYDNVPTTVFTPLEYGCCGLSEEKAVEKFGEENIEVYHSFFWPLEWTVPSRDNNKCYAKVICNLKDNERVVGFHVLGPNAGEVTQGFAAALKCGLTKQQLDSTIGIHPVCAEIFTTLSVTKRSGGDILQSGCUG
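Rat TrxR1 (90 nM in the dispensed reagent) was pre-reduced with 400 uM NADPH for 5 min at room temperature, then incubated with compound for 15 min. After 400 uM selenite was added, NADPH fluorescence (Ex 340/Em 450 nm) was followed for 8 min.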
TrxR1 substrate – substrates of rat thioredoxin reductase 1 | O89049 | purified TrxR1 substrate turnover, NADPH consumption readout | Potency, µM (top dose mostly 114 µM) | 390,000 compounds, 0.01% hits | AID 588456; also: nearly all actives have a fitted effect of over 50% in size
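Rat TrxR1, dispensed at 90 nM, was prereduced with 400 uM NADPH (final) for 5 min at ~22 deg C, then incubated with compound 15 min before 400 uM selenite. A first-read NADPH fluorescence drop versus no-compound background flagged substrates.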
FLuc counter 3 – blocks purified firefly luciferase in Nrf2 counterscreen; shares compounds with Nrf2 block; purified firefly luciferase, luminescence inhibition; Potency, µM (titrated, usually from 57.5 µM), usual class: inhibitors; 1,400 compounds, 4% hits; AID 720522; also: nearly all actives have a fitted effect of over 65% in size
A549 tox-2 – toxic to A549 ARE-Fluc cells in Nrf2 counterscreen; shares compounds with Nrf2 block; A549 ARE-Fluc cells, cytotoxicity counterscreen; Potency, µM (doses to about 46.1 µM), usual class: inhibitors; 1,400 compounds, 2% hits;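 also: cells exposed to compounds for 18 to 24 hours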
Nrf2 ARE inh – confirmation of Nrf2 inhibitors in A549 ARE reporter cells | A549 ARE-firefly luciferase reporter, luminescence | Potency, µM (series often up to 46.1 µM), actives largely listed as inhibitors | 1,400 compounds, 74% hits | shares compounds with Nrf2 block; also: nearly all actives have a fitted effect of over 65% in size
Hits are given with their value; n = inactive; u = inconclusive; x = no result shown; [ ] = another dose, or the depositor's remark. This is a sample that favours compounds with a hit; in the whole collection about 3% have one here. Calls follow the shape of the dose curve; as a rule, active = well fitted curve in the direction sought with a large enough effect; inconclusive = small, poorly fitted or top-dose-only effect, or another doubt; inactive = no such curve, though single readings can be large; an effect the other way counts as inactive or inconclusive.

SMILES	Nrf2 activator	GALK inh	A549 tox-1	Nrf2 block	TrxR1 inh	TrxR1 substrate	FLuc counter 3	A549 tox-2	Nrf2 ARE inh
CC(=O)c1ccc(NC(=O)c2cnn3c2NC(=C2CC2)C=C3C(F)F)cc1	x	x	x	x	n	n	x	x	x
C[C@]12C=CC(=O)C=C1CC[C@@H]1C2[C@@H](O)C[C@@]2(C)C1CC[C@]2(O)C(=O)COC(=O)CCC(=O)O (some centres not stated)	n	n	n	0.13µM	n	n	n	n	u
CCC(=O)NC(c1cccs1)c1cc([N+](=O)[O-])c2cccnc2c1O (configuration not stated)	n	n	u	u	n	n	x	x	x
Cc1cc(C(=O)COC(=O)c2ccc(N)c([N+](=O)[O-])c2)c(C)n1-c1ccc2c(c1)OCO2	n	n	n	5.8µM	n	n	n	n	u
CC1Cn2c(C(=O)NCc3cccc(Br)c3)cc3cccc(c32)S1 (configuration not stated)	n	x	u	n	n	n	x	x	x
CCOc1ccc(CCNC(=O)CSc2nnnn2-c2ccccc2Cl)cc1OCC	n	x	n	n	n	n	x	x	x
COc1ccc(CCNC(=O)c2ccc(Cl)c(S(=O)(=O)N3CCCCCC3)c2)cc1	n	x	n	8.2µM	n	n	n	n	8.2µM
CC(=O)c1ccc(S(=O)(=O)N2CCN(CCOc3ccc(Br)cc3)CC2)cc1	n	x	u	4.11µM	n	n	n	n	5.8µM
C[C@H]1CCC/C=C/[C@@H]2C[C@H](O)C[C@H]2[C@H](O)[C@H](S(=O)c2ccc(O)cc2)CC(=O)O1 (some centres not stated)	n	x	u	0.259µM	n	n	n	u	0.517µM
O=c1c2cnn(-c3ccccc3)c2nc(-c2ccco2)n1-c1ccccc1	n	n	n	9.2µM	n	n	n	n	18µM
CC(/C=N/NC(=O)c1cccs1)=C\c1ccccc1	n	n	n	u	n	n	x	x	x
CCc1ccc(NC(=O)CN2C(=O)c3ccccc3Sc3ccc(C(=O)N4CCCC4)cc32)cc1	n	x	n	x	n	n	x	x	x
COc1ccc(S(=O)(=O)N2CCC(C(=O)Nc3ccc(Oc4ccccc4)cc3)CC2)cc1	n	x	n	u	n	n	n	n	u
CCC(=O)[C@@]1(C)[C@H](C)C[C@H]2[C@@H]3CCC4=CC(=O)C=C[C@]4(C)[C@H]3[C@@H](O)C[C@@]21C	n	x	n	0.016µM	n	n	n	n	0.018µM
Cc1cc(C)n(S(=O)(=O)/C=C/c2ccccc2)n1	3.16µM	n	u	9.2µM	u	n	n	n	n
CC1CCCN(S(=O)(=O)c2cc(C(=O)NCCc3ccc(S(N)(=O)=O)cc3)ccc2Cl)C1 (configuration not stated)	n	x	u	4.1µM	n	n	n	n	12µM
O=C(NCCc1ccc(F)cc1)c1ccc(Cl)c(S(=O)(=O)N2CCOCC2)c1	n	x	n	8.2µM	n	n	n	n	u
CC(=O)OCC(=O)C1(O)CCC2C3CCC4=CC(=O)CCC4(C)C3(F)C(O)CC21C (configuration not stated)	n	x	n	0.0366µM	n	n	n	n	0.0206µM
FC(F)(F)c1cc(C(F)(F)F)c2ccc(N3CCN(c4ccc(Cl)cc4)CC3)nc2n1	n	n	n	n	n	n	x	x	x
COC(CNC(=O)CNC(=S)N(Cc1ccccc1)Cc1cccs1)OC	n	n	n	n	n	n	x	x	x
O=C(c1cc(S(=O)(=O)N2CCN(c3ccccc3)CC2)ccc1Cl)N1CCCC(C(F)(F)F)C1 (configuration not stated)	n	x	n	4.6µM	n	n	n	n	5.2µM
O=C(Nc1ccc(N2CCOCC2)cc1)c1ccc(Cl)c(S(=O)(=O)N2CCCC2)c1	n	x	n	9.2µM	n	n	n	n	7.3µM
COc1ccc(CNC(=O)c2cccc(S(=O)(=O)N3CCCCC3)c2)cc1OC	n	x	n	5.2µM	n	n	n	n	5.8µM
O=C(O)CCSc1nc2ccccc2n1-c1ccccc1	n	n	n	5.8µM	n	n	n	n	5.8µM
Cc1ccc(S(=O)(=O)N2C[C@@H]3CCCC[C@@H]3[C@@H](C)[C@H]2c2cn(Cc3ccccc3)c3ncccc23)cc1	n	x	n	5.2µM	n	n	n	n	5.2µM
SMILES	Nrf2 activator	GALK inh	A549 tox-1	Nrf2 block	TrxR1 inh	TrxR1 substrate	FLuc counter 3	A549 tox-2	Nrf2 ARE inh
O=C(NCCOCCn1c(=O)oc2ccccc21)Nc1ccc(F)cc1	n	x	n	u	n	n	x	x	x
Cc1ccc(S(=O)(=O)N2CCN(c3nc(C#N)nc4ccccc34)CC2)cc1	x	x	n	n	x	x	x	x	x
O=C(O)c1cc(-n2c(/C=C\c3ccc(F)cc3)nc3ccccc3c2=O)ccc1Cl	n	x	n	x	n	n	x	x	x
COc1cccc2sc3ccc(C#Cc4ccc(N)cc4)cc3c(=O)c12	n	x	u	u	n	n	x	x	x
Cc1ccccc1CNC(=O)c1ccc(Cn2c(SCc3cccc(F)c3)nc3cccnc32)cc1	n	x	n	n	n	n	x	x	x
Cc1ccc(SCc2nc(-c3ccc(C(=O)NCCc4ccc(Cl)cc4)cc3)oc2C)cc1	n	x	n	u	n	n	x	x	x
CC(C)(CNC(=O)CO/N=C1/C=C2CCC3C(C(O)C[C@@]4(C)C3CC[C@]4(O)C(=O)CO)[C@@]2(C)CC1)C(O)C(=O)O (some centres not stated)	n	n	n	1.84µM	n	n	n	n	x
CCc1ccc(CN(Cc2ccco2)C(=O)c2cc(-c3ccc(Cl)cc3)on2)cc1	n	x	n	n	n	n	x	x	x
CCN1/C(=C2\SC(=S)N(Cc3ccccc3)C2=O)Sc2ccccc21	n	n	n	n	n	n	x	x	x
CCCC1OC2CC3C4CCC5=CC(=O)C=CC5(C)C4C(O)CC3(C)C2(C(=O)O)O1 (configuration not stated)	n	n	n	0.46µM	n	n	n	n	1.3µM
FC(F)(F)c1cnc(N2CCC(=NOCc3ccc(Cl)cc3)CC2)c(Cl)c1	n	n	n	8.2µM	n	n	n	n	n
Cc1ccnc(SCC(=O)Nc2sc3c(c2C#N)CCCC3)n1	n	n	n	9.2µM	n	n	n	n	x
COc1ccc(C(=O)C/C(=C\C(=O)c2ccc(C)cc2)c2ccccc2)cc1	n	x	u	2.6µM	n	n	n	n	12µM
O=C(Nc1nc(-c2ccc3ccccc3c2)cs1)C1CCN(S(=O)(=O)c2cccs2)CC1	n	n	n	5.17µM	n	n	n	n	u
N#Cc1ccc(N2CCN(c3ccc(F)cc3)CC2)cc1	n	n	n	u	n	n	n	n	n
